Test results published in PubChem BioAssay (NCATS).
Where “and” joins values, the source holds several entries; their conditions need not be identical. Identical values can stand only once. Inconclusive results are not listed. Calls of active or inactive are those of the source. Calls follow the shape of the dose curve; as a rule, active = well fitted curve in the direction sought with a large enough effect; inconclusive = small, poorly fitted or top-dose-only effect, or another doubt; inactive = no such curve, though single readings can be large or run the other way. Peptide text beside a SMILES is read from it.

Assay: qHTS Assay for Identifying Gametocytocidal Compounds (AID 743244);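 as to max response: actives lower the fluorescent signal which means gametocytes are killed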
Settings: P. falciparum 3D7 stage III-V gametocytes, alamarBlue, 72 h; max response: hits give low values
Method in brief: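 Late gametocytes (III–V), P. falciparum 3D7; 72 h drug, then 24 h alamarBlue; resazurin reduction read by fluorescence.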
% is scaled to controls: 0 for no effect and ±100 for the full control effect; potency is read from the fitted curve at half-maximal effect.

Row | SMILES | max response | Potency
1 | Cc1cccc(-c2[nH]ncc2-c2ccc3ncccc3n2)n1 | -4.01% (inactive) | –
2 | CCN(CC)C(=S)SSC(=S)N(CC)CC | – | 3.98 µM (active) and 60.5 nM (active) and 74.3 nM (active)
3 | Cc1ccc(Nc2nccc(N(C)c3ccc4c(C)n(C)nc4c3)n2)cc1S(N)(=O)=O | 45.8% (inactive) | –
4 | Nc1ccc(S(N)(=O)=O)cc1 | 6.71% (inactive) | –
5 | CC1Cc2ccccc2N1NC(=O)c1ccc(Cl)c(S(N)(=O)=O)c1 (stereo not drawn) | 1.41% (inactive) and -0.446% (inactive) | –
6 | Nc1nc(Cl)nc2c1ncn2[C@H]1C[C@H](O)[C@@H](CO)O1 | 30.7% (inactive) and 5.06% (inactive) | –
7 | C[Se]CCC(N)C(=O)O (stereo not drawn) | -7.98% (inactive) | –
8 | CCCc1cc(=O)[nH]c(=S)[nH]1 | 1.36% (inactive) | –
9 | Nc1cccc2c1CN(C1CCC(=O)NC1=O)C2=O (stereo not drawn) | 12.8% (inactive) and 1.91% (inactive) | –
10 | O=C(O)c1cc(=O)c2c(OCC(O)COc3cccc4oc(C(=O)O)cc(=O)c34)cccc2o1 | 10.5% (inactive) | –
11 | Cc1ccc(NC(=O)c2ccc(CN3CCN(C)CC3)cc2)cc1Nc1nccc(-c2cccnc2)n1 | – | 12.6 µM (active)
12 | CS(=O)(=O)OCCCCOS(C)(=O)=O | 7.28% (inactive) | –
13 | Cc1cccc(C)c1OCC(=O)N[C@@H](Cc1ccccc1)[C@@H](O)C[C@H](Cc1ccccc1)NC(=O)[C@H](C(C)C)N1CCCNC1=O | – | 11.2 µM (active) and 6.62 µM (active)
14 | CCOC(=O)C1=C(O)C(=O)N(Cc2ccccc2)C1 | 44.6% (inactive) | –
15 | S=c1nc[nH]c2nc[nH]c12 | 21.9% (inactive) and -4.09% (inactive) | –
16 | COCCCOc1ccnc(CS(=O)c2nc3ccccc3[nH]2)c1C (stereo not drawn) | 2.05% (inactive) | –
17 | COc1cc(Nc2c(C#N)cnc3cc(OCCCN4CCN(C)CC4)c(OC)cc23)c(Cl)cc1Cl | – | 3.55 µM (active)
18 | COc1cc(OC)c(C(=O)CCCN2CCCC2)c(OC)c1 | 4.14% (inactive) | –
19 | Cc1nc2n(c(=O)c1CCN1CCC(c3noc4cc(F)ccc34)CC1)CCCC2 | 9.32% (inactive) | –

Row | SMILES | max response | Potency
20 | C=CCc1cc(OC)c(O)c(C(=O)NCCO)c1 | -5.25% (inactive) | –
21 | CCCCC(CC)COC(=O)C(C#N)=C(c1ccccc1)c1ccccc1 (stereo not drawn) | 17.2% (inactive) | –
22 | CC(C)C[C@H](NC(=O)[C@H](Cc1ccccc1)NC(=O)c1cnccn1)B(O)O | – | 118 nM (active) and 316 nM (active)
23 | Cc1ccc(C)c(OCCCC(C)(C)C(=O)O)c1 | 17.4% (inactive) | –
24 | COC(=O)[C@H](Cc1ccccc1)NC(=O)[C@@H](N)CC(=O)O (H-Asp-Phe-OMe) | 15.3% (inactive) and 2.54% (inactive) | –
25 | c1ccc2[nH]c(-c3cscn3)nc2c1 | 16.1% (inactive) | –
26 | N[C@@H](Cc1cc(I)c(Oc2cc(I)c(O)c(I)c2)c(I)c1)C(=O)O | 2.42% (inactive) | –
27 | NS(=O)(=O)c1cc(C(=O)O)c(NCc2ccco2)cc1Cl | 3.33% (inactive) | –
28 | COc1cc(C(C)=O)ccc1OCCCN1CCC(c2noc3cc(F)ccc23)CC1 | 6.32% (inactive) | –
29 | NC(=O)Cc1cccc(C(=O)c2ccccc2)c1N | 5.12% (inactive) | –
30 | CCOC(=O)C1=C[C@@H](OC(CC)CC)[C@H](NC(C)=O)[C@@H](N)C1 | -3.59% (inactive) | –
31 | COc1ccc(C2(C#N)CCC(C(=O)O)CC2)cc1OC1CCCC1 (stereo not drawn) | 4.12% (inactive) | –
32 | Cc1cc2c(s1)Nc1ccccc1N=C2N1CCN(C)CC1 | 2.02% (inactive) | –
33 | CN(C)c1ccc2nc3ccc(=[N+](C)C)cc-3sc2c1 | – | 166 nM (active) and 303 nM (active)
34 | COc1c2occc2cc2ccc(=O)oc12 | 12.3% (inactive) | –
35 | O=C(OC1C[C@H]2CC[C@@H](C1)[N+]21CCCC1)C(O)(c1ccccc1)c1ccccc1 (stereo partly drawn) | -10.3% (inactive) | –
36 | Nc1ncn([C@H]2C[C@H](O)[C@@H](CO)O2)c(=O)n1 | -3.47% (inactive) | –
37 | CCc1nc(N)nc(N)c1-c1ccc(Cl)cc1 | 14.3% (inactive) | –
38 | CCN(CCO)CCCC(C)Nc1ccnc2cc(Cl)ccc12 (stereo not drawn) | -15.7% (inactive) | –
